From PubChem BioAssay (NCATS) come the findings set out here.

Records with an inconclusive call do not appear. A call without a number means that no potency is given here. Values without a mark were called inactive. Activity calls are given as the source filed them. Calls follow the shape of the dose curve; as a rule, active = well fitted cell-killing curve with a large enough effect; inconclusive = small, poorly fitted or top-dose-only effect, or effect the other way; inactive = flat fitted curve, though single readings scatter.

For the test, the system named is Tov112D. The experiment in a line: Primary qHTS to identify gynecologic anti-cancer compounds using libraries of approved drugs and bioactive compounds (AID 1345084). Also: nearly all actives have a fitted effect of over 55% in size. Particulars: Gynecologic cancer cell panel viability, ATPlite luminescence, 48 h; series mostly up to 57.5 µM. An outline of the steps: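 Measured: luminescence after ATPlite addition (15 min, RT). Exposure: 48 h, 37 C, 5% CO2.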
`O=C(O)CCc1c(C(=O)O)[nH]c2cc(Cl)cc(Cl)c12`: the Potency entry is “inactive”.
Still for that read-out and setting: the entry for `OC[C@@]1(O)CO[C@H](OC[C@H]2O[C@@H](OCCc3ccccc3)[C@H](O)[C@@H](O)[C@@H]2O)[C@@H]1O` is “inactive”; for `C=C1CC[C@H]2[C@@](C)(CCC(O)[C@@]2(C)CO)[C@@H]1/C=C/C(=C\C(=O)O)C(=O)O` (stereo partly drawn) it is “inactive”.
Same read-out and setting: the entry for `C=C1C(OC(C)=O)C(=O)C2C(C)(C)C(O)CCC2(C)C1CC(OC(C)=O)/C(C)=C/COC(C)=O` (stereo not drawn) is “inactive”; for `Cc1cc(-c2nncc3c(C(C)(C)C)c(OCc4ncnn4C)nn23)no1` it is “inactive”; for `C=C1CC2C(C)(CCC(=O)O)C(C(C)(C)O)CCC2(C)C2(C(=O)OC)C(=O)C(C)(O)C(=O)C12C` (stereo not drawn) it is “inactive”.
Turning to `C[C@@H]1O[C@@H](O[C@H]2[C@H](OC(=O)[C@]34CCC(C)(C)C[C@H]3C3=CCC5[C@@]6(C)CC[C@H](O[C@@H]7O[C@H](CO[C@@H]8OC[C@H](O)[C@H](O)[C@H]8O[C@@H]8OC[C@@H](O)[C@H](O)[C@H]8O)[C@@H](O)[C@H](O)[C@H]7O)C(C)(C)C6CC[C@@]5(C)[C@]3(C)C[C@H]4O)O[C@H](CO)[C@@H](O)[C@@H]2O)[C@H](O[C@@H]2O[C@H](CO)[C@@H](O)[C@H](O)[C@H]2O)[C@H](O)[C@H]1O[C@@H]1OC[C@@H](O)[C@H](O[C@@H]2OC[C@@H](O)[C@H](O)[C@H]2O)[C@H]1O` (stereo partly drawn), the activity change, negative = cytotoxicity was 0.0551% [at 6.55 µM].
`COCCCc1sc(-c2ccccc2)nc1C(=O)Nc1ccccc1-c1nc2cc(CN3CCCC3)cnc2s1`: the Potency entry was “inactive”.
